Rows were chosen to be rich in hits. Some 7.4% of all compounds tested hit in one or more screens of this group.
NPC1 promoter act: qHTS Assay for NPC1 Promoter Activators | Huh7 NPC1 promoter luciferase reporter, 24 h | Potency, µM (series often up to 9.22 µM), inactives show at the top dose activation, hits mostly activators | 2.4% of 320,000 active; note: % of control where 0% means no effect; nearly all actives have a fitted effect of over 60% in size
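Luminescence read-out of NPC1 promoter-driven luciferase in stably transfected Huh7 cells; compounds delivered in DMSO and left 24 h at 37C, 5% CO2, qHTS titration format.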
Rab9 prom act: qHTS Assay for Rab9 Promoter Activators. 2.8% of 320,000 active. AID 485297, 2010. Potency, µM (doses to about 9.22 µM), without a hit: top-dose activation, negative = inhibition, hits mostly activators. Huh7 Rab9 promoter-luciferase reporter, luminescence, 24 h; note: % of control where 0% means no effect; nearly all actives have a fitted effect of over 60% in size
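Cells were plated at 1500 per well in reduced-serum medium with 10% FBS and left 2 h. Compound in DMSO was then added for 24 h at 37 °C. Reporter signal was read by luminescence after 10 min with luciferase detection reagent.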
FLuc modulator: qHTS profiling assay for firefly luciferase inhibitor/activator using purifed enzyme and Km concentrations of substrates (counterscreen for miR-21 project); 6.9% of 360,000 active; purified FLuc, Km substrates, luminescence inhibition; Potency, µM (series often up to 57.5 µM), without a hit: top-dose activity change, negative = inhibition, most hits filed as inhibitors; Luciferin 4-monooxygenase (Photinus pyralis), P08659;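 note: plate controls were vehicle for no effect and reference inhibitor for full effect; nearly all actives have a fitted effect of over 55% in size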
Target sequence (P08659 whole entry, looked up): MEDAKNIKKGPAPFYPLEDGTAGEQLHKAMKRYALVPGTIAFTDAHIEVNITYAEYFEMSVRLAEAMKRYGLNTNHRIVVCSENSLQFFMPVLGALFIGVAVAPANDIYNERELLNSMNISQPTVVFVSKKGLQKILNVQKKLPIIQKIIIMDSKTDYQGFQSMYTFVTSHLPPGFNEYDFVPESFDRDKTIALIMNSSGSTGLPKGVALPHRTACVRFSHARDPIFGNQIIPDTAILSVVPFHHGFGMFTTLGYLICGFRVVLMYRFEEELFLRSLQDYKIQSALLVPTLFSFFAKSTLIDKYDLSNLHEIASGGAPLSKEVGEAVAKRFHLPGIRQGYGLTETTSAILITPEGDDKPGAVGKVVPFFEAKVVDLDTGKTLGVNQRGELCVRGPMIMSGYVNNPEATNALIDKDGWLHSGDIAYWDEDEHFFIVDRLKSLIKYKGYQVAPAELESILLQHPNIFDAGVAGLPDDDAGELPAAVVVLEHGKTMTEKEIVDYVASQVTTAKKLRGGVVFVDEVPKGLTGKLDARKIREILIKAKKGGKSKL
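Purified P. pyralis luciferase (10nM final) with 10uM D-luciferin and 10uM ATP (Km levels) in 50mM Tris acetate pH 7.5, 10mM Mg acetate, 0.01% Tween-20, 0.05% BSA; qHTS 6-point titration, ~60 µM downward; luminescence read.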
Luc counter: Counterscreen for Luciferase (Kinase-Glo TM) Inhibition | Luciferin 4-monooxygenase (Photuris pensylvanica), Q27757 | Kinase-Glo luciferase, ATP luminescence, 8 min | Potency, µM (top dose mostly 38.3 µM), inactives show at the highest dose activity change, negative = inhibition, usual class: inhibitors | 0.28% of 200,000 active | AID 1379, 2008; note: % is set by controls: 0 for no effect and ±100 for the full control effect; nearly all actives have a fitted effect of over 60% in size
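Kinase-Glo luciferase light output from ATP and luciferin was measured with 10 uM ATP, within the enzyme's linear range. Buffer: 50 mM imidazole pH 7.2, 50 mM KCl, 7 mM MgCl2, 0.01% Tween 20, 0.05% BSA; luminescence read after 8 min at ambient temperature.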
ELG1 genotoxic: qHTS screen for small molecules that induce genotoxicity in human embryonic kidney (HEK293T) cells expressing luciferase-tagged ELG1; HEK293T ELG1-luciferase reporter, luminescence, 16 h; Potency, µM (top dose mostly 46 µM), inactives show top-dose activity change, positive = activation, hits mostly activators; 1.3% of 330,000 active; note: % of control where 0% means no effect; nearly all actives have a fitted effect of over 60% in size
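After overnight (16 hr) compound treatment at 37 °C, ELG1-luciferase HEK293T cells were lysed with ONE-Glo; luminescence quantified 30 min later at room temperature.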
SMN2 splice up: qHTS Assay for Enhancers of SMN2 Splice Variant Expression; HEK293 SMN2-luciferase splicing reporter, luminescence, 30-36 h; Potency, µM (doses to about 46.1 µM), for the others: top-dose activity change, positive = activation, hits mostly activators; 2.8% of 210,000 active; AID 1458, 2008; note: % of control where 0% means no effect; nearly all actives have a fitted effect of over 55% in size
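HEK293 cells carry an SMN2 […]–luciferase reporter in which exon 7 inclusion puts luciferase in frame. Cells were plated 10-12 h before compound addition, then incubated 30-36 h at 37C. ONE-Glo luminescence was read; sodium butyrate at 4.5 mM final served as control.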
Starred values were filed as active, the others as inactive; [ ] = another dose, or the depositor's remark. Calls come from the whole dose curve; as a rule, active = well fitted curve in the direction sought with a large enough effect; inconclusive = small, poorly fitted or top-dose-only effect, or another doubt; inactive = no such curve, though single readings can be large; an effect the other way counts as inactive or inconclusive. Potency is the fitted concentration of half-maximal effect.

For COc1ccc(/C=N/NC(=O)c2cc(-c3ccc(Cl)cc3)n[nH]2)cc1OC the results were Luc counter -5%.
For Cc1ccc(NC(=O)c2nc(S(C)(=O)=O)ncc2N(Cc2ccc(C(C)(C)C)cc2)Cc2ccco2)cc1C the results were FLuc modulator 2%.
Screening O=C(Nc1cccc2ncccc12)c1cc2ccccc2o1 returned NPC1 promoter act 12%, Rab9 prom act -1%, FLuc modulator inconclusive, Luc counter -4%, ELG1 genotoxic -1% and SMN2 splice up -8%.
`CNc1sc(C(=O)c2cccs2)c(N)c1-c1nc2ccccc2s1` gave NPC1 promoter act 4µM*, Rab9 prom act 2.8µM*, FLuc modulator 2.7µM*, Luc counter -10%, ELG1 genotoxic inconclusive and SMN2 splice up 5µM*.
Cc1cccc(NC(=S)c2nc3ccccc3s2)c1 was read as NPC1 promoter act inconclusive, Rab9 prom act inconclusive, FLuc modulator 3µM*, Luc counter -11%, ELG1 genotoxic inconclusive and SMN2 splice up 18µM*.
For O=C(Nc1ccc2oc(-c3ccccc3)nc2c1)c1ccncc1 the results were NPC1 promoter act 6%, Rab9 prom act 7%, FLuc modulator -14%, Luc counter 9%, ELG1 genotoxic -9% and SMN2 splice up -61%.
Cn1nc(C(=O)Nc2nc3ccccc3[nH]2)ccc1=O was read as NPC1 promoter act inconclusive, Rab9 prom act 2.2µM*, FLuc modulator 17µM*, Luc counter -23%, ELG1 genotoxic 18% and SMN2 splice up 13µM*.
Screening Cc1nn(C)c(C(=O)Nc2cccc(CN3CCOCC3)c2)c1Br returned NPC1 promoter act 5%, Rab9 prom act -5%, FLuc modulator 3%, Luc counter 2%, ELG1 genotoxic -4% and SMN2 splice up -16%.
For COc1ccc(-c2cnnc(N/N=C/c3ccc(C)o3)n2)cc1 the results were NPC1 promoter act -6%, Rab9 prom act -3%, FLuc modulator -3%, Luc counter 0%, ELG1 genotoxic 15% and SMN2 splice up -3%.
Cc1ccc(C(=O)Nc2cccc3cccnc23)cc1C was read as NPC1 promoter act 2.8µM*, Rab9 prom act inconclusive, FLuc modulator 12µM* and ELG1 genotoxic inconclusive.
`Cn1nnc2c(N3CCN(c4ccc(F)cc4)CC3)ncnc21` gave FLuc modulator 3%.
Screening O=C(CSc1ncnc2ccccc12)c1cccs1 returned NPC1 promoter act 1.8µM*, Rab9 prom act 0.45µM*, FLuc modulator 1.5µM*, Luc counter -16% and ELG1 genotoxic inconclusive.
For O=C(Cn1nc2c(cc1=O)CCCC2)NCc1ccccc1Cl the results were FLuc modulator 6%.
For CC[C@]12CCCN3CCc4c(n(c5ccccc45)[C@@](O)(C(=O)OC)C1)[C@@H]32 the results were NPC1 promoter act 5%, Rab9 prom act 18%, FLuc modulator -19% and ELG1 genotoxic 16µM*.
For O=C(N/N=C/c1ccc(F)cc1)c1ccc(OCc2ccccc2)cc1 the results were NPC1 promoter act 2%, Rab9 prom act -1%, FLuc modulator 0% and ELG1 genotoxic 0%.
Screening CCCCS(=O)(=O)N1CCc2nc(-c3ccccc3)c3c(c2C1)CO[C@@H](C)C3 returned Luc counter -2%[7.66 µM] and SMN2 splice up -3%[9.22 µM].
Cc1ccc(C(=O)NNC(=O)c2ccc(S(=O)(=O)N3CCCCC3)cc2)cc1 was read as ELG1 genotoxic -1%.
Screening COc1ccc(-c2csc(NC(=O)c3ccc(OCC(=O)N4CCOCC4)c(OC)c3)n2)cc1 returned NPC1 promoter act -1%, Rab9 prom act 11%, FLuc modulator 17µM*, Luc counter 2%, ELG1 genotoxic -11% and SMN2 splice up -31%.
Screening Cc1cc(C(=O)COC(=O)c2ccc(N)c([N+](=O)[O-])c2)c(C)n1-c1ccc2c(c1)OCO2 returned NPC1 promoter act -13%, Rab9 prom act -23%, FLuc modulator -1%, Luc counter -1%, ELG1 genotoxic inconclusive and SMN2 splice up -78%.
`COc1ccc(/C=C2\CCc3c2nc2ccccc2c3C(=O)O)cc1OC` gave NPC1 promoter act 0.4µM*, Rab9 prom act 0.32µM*, FLuc modulator 0.3µM* and ELG1 genotoxic 4.1µM*.
COc1ccc(OC)c(CNC(=O)Nc2cn(CC(C)C)c(=O)c3ccccc23)c1 was read as FLuc modulator -8%.
For C=CCc1c(C)nc2ccc(C(=O)OCC)cc2c1Cl the results were NPC1 promoter act 0%, Rab9 prom act 12%, FLuc modulator 21µM*, Luc counter -4% and ELG1 genotoxic 2%.
`CS(=O)(=O)c1ccc2nc(NC(=O)c3cccc([N+](=O)[O-])c3)sc2c1` gave NPC1 promoter act 1.6µM*, Rab9 prom act 1.3µM*, FLuc modulator 1.7µM* and ELG1 genotoxic inconclusive.
For CC(=O)c1ccc(N2CCN(c3ncnc4c3cnn4-c3cc(Cl)ccc3C)CC2)cc1 the results were FLuc modulator -4%.
O=C(Nc1cccc(C(=O)Nc2ccc(Cl)cn2)c1)c1ccccc1 was read as NPC1 promoter act 4%, Rab9 prom act 21%, FLuc modulator inconclusive and ELG1 genotoxic -1%.
N=c1oc2c3c4c(cc2cc1C(=O)Nc1ccccc1)CCCN4CCC3 was read as NPC1 promoter act inconclusive, Rab9 prom act inconclusive, FLuc modulator 1.9µM*, Luc counter -2%, ELG1 genotoxic inconclusive and SMN2 splice up 10µM*.
Screening CC(=O)Nc1cccc(NC(=O)CSc2nnc(NC(=O)C3CC3)s2)c1 returned NPC1 promoter act 1%, Rab9 prom act 4%, FLuc modulator inconclusive and ELG1 genotoxic 10%.
For CCCCCCOc1ccc(/C=C/C(=O)N2CCOCC2)cc1OC the results were NPC1 promoter act 0%, Rab9 prom act 7%, FLuc modulator -3% and ELG1 genotoxic 1%.
For CC(C)(C)N1C(=O)c2ccc(C(=O)O)cc2C1=O the results were NPC1 promoter act 0%, Rab9 prom act 0%, FLuc modulator 4%, Luc counter -1%, ELG1 genotoxic 0% and SMN2 splice up -6%.
O=C(NCC1CC1(Cl)Cl)Nc1ccc(Cl)c(Cl)c1 (stereo not given) was read as NPC1 promoter act inconclusive, Rab9 prom act inconclusive, FLuc modulator 17µM* and ELG1 genotoxic -4%.
